According to ChEMBL document CHEMBL4513216, “Probing the Open Global Health Chemical Diversity Library for Multistage-Active Starting Points for Next-Generation Antimalarials” (ACS Infect Dis, 2020):
In all, about 69,000 compounds went through this assay and about 8,600 (12%) showed an effect of 50% or more. The sample holds strong results, similar compounds and a random draw of the others, so the mix is not that of the screen.

system: Plasmodium berghei; assay: Screen against P. berghei liver stage (PbLuc), transformed with Luciferase, at 10uM; type: functional, HepG2; settings: tested at 10 uM

| SMILES | INHIBITION |
| --- | --- |
| COc1c(C2CCCN2CC(=O)N2CCCCC2)c(C)nn1C (stereo unspecified) | 8.12% |
| CN(C)CCO[C@@H]1CC[C@H]2[C@H]1OCCN2C(=O)CCc1ccccc1 | 5.65% |
| O=C([C@H]1COC[C@H]2CN(C3CCCCC3)C[C@H]21)N1CCOCC1 | 31.2% |
| O=C(c1ccnc(N2CCOC(c3ccc(Cl)cc3)C2)c1)N1CCCC1 (stereo unspecified) | 73.5% |
| CCc1cnc(C)nc1NC1CC(=O)N(CC)C1 (stereo unspecified) | 14.9% |
| N#Cc1ccc(C(=O)NS(=O)(=O)c2ccc(C#N)c(Cl)c2)cc1 | 57.2% |
| CCN1CC2(CC1=O)CN(C(=O)c1ccoc1)CCN(C(=O)N(C)C)C2 (stereo unspecified) | 20.9% |
| Nc1nc(C2CCN(C(=O)c3cscn3)CC2)cs1 | 34.7% |
| CCN(Cc1cnn(C)c1)C[C@H]1CC[C@@H](Cc2ccc(OC)nc2)O1 | -22.3% |
| CCCc1nnsc1C(=O)N1CCN(CC(C)O)CC1 (stereo unspecified) | 51.7% |
| CCN1CCC2(CCC(=O)N2Cc2cccc(C)n2)CC1 | -6.77% |
| COCC(=O)N1CC[C@H]2O[C@@H](C)C[C@H]2C1 | -1.55% |
| CCN(CC)C1COc2ccc(Br)cc2C1=O (stereo unspecified) | 39.7% |
| Cc1cc(CN2CC[C@H]3OCC[C@@]3(C(=O)N3CCOCC3)C2)no1 | 14.6% |
| CC(C)CC(=O)NS(=O)(=O)c1ccc(C#N)cc1C(F)(F)F | 2.3% |
| Cc1noc(CN2CCOC(CN(C)C)C2)n1 (stereo unspecified) | 31.9% |
| CC(=O)N1CCN(Cc2cccs2)CC2(CC(=O)N(C)C2)C1 (stereo unspecified) | -2.35% |
| c1ccc(-c2cc(CN3CCCCCC3c3ccco3)on2)nc1 (stereo unspecified) | -15% |
| CCn1cc(CN2CCCC3(CCC(=O)N(CCC(C)C)C3)C2)cn1 (stereo unspecified) | 65.2% |
| Cc1ncsc1CN1C[C@@H]2COC[C@]2(C(=O)NCc2cccnc2)C1 | 42.1% |
| CCS(=O)(=O)N1CCCC2(CCCN2C(=O)c2cscn2)C1 (stereo unspecified) | 4.02% |
| O=C(c1cnoc1)N1CCC[C@]2(C[C@H](Oc3ncccc3F)CO2)C1 | -28.2% |

| SMILES | INHIBITION |
| --- | --- |
| CN(C)C(=O)CCCS(=O)(=O)Cc1cc(Cl)c2c(c1)OCCO2 | 31.9% |
| COc1ccc(OCCNCc2c(C)nn(C)c2N(C)C)cc1 | -7.1% |
| Cc1ccc(C(=O)N2Cc3c(CN(C)C)nn(C)c3C2)cc1C | 14.6% |
| c1ccc(Sc2ccc3c(c2)OCO3)c(CNC2=NCCN2)c1 | 87.1% |
| Cc1n[nH]c(C2CN(CC(=O)NCCc3ccccc3C)CCO2)n1 (stereo unspecified) | 43.1% |
| CCN(Cc1ccccc1C)S(C)(=O)=O | 5.15% |
| Cc1cnn(CC2CCCN2C(=O)c2ccccc2-n2cnnn2)c1 (stereo unspecified) | -33.9% |
| CNC(=O)Cc1coc(-c2ccc(F)cc2)n1 | 48.1% |
| Cc1cc(C)c2nc(C)c(C(=O)N3CCC(CCN(C)C)CC3)cc2c1 | 36.8% |
| O=C(c1ccc2[nH]nnc2c1)N1CC[C@H](O)[C@]2(CCCO2)C1 | 1.62% |
| Cc1nccn1C1CCCN(C(=O)c2cccc(-n3cccc3)c2)C1 (stereo unspecified) | 43.2% |
| CC(=O)N1CCO[C@@H]2CN(C(=O)c3cc(C)oc3C)CC[C@@H]2C1 | 26.2% |
| NCC1CCC(C(NC(=O)c2cccc(F)c2)c2ccccn2)CC1 (stereo unspecified) | 14.4% |
| CCC1=N[C@@]2(CC[C@@H]3CN(Cc4ccc(Cl)cc4)C[C@@H]32)C(=O)N1C | 50.6% |
| CC(SCCS(C)(=O)=O)c1nc(Cc2ccccc2)no1 (stereo unspecified) | 13.5% |
| COc1ccccc1-c1c[nH]c(C2CCCN2)n1 (stereo unspecified) | -33.3% |
| Cc1nc(CN(C)c2cc(N3CCCC3CO)ncn2)cs1 (stereo unspecified) | 22.1% |
| COc1ccc(F)cc1NC(=O)NCC1(CN2CCOCC2)CC1 | 28.15% |
| CC(C)CC1SCC(=O)Nc2c1cnn2-c1ccc(F)cc1 (stereo unspecified) | 28.4% |
| CC(C)c1nc(CNc2nccc(CCC(F)(F)F)n2)cs1 | 16.2% |
| CC(=O)N[C@@H]1CN(C2CCN(c3cccc(Cl)c3)CC2)C[C@H]1C(C)C | 30.8% |
| CCSCc1cccc(NC2CCN(C)C2=O)c1 (stereo unspecified) | 52.5% |

| SMILES | INHIBITION |
| --- | --- |
| O=S(=O)(c1cccnc1)N1C[C@H]2CC[C@@H](C1)N(Cc1ccccn1)C2 | 31.7% |
| Cc1cc(CN(C)Cc2ccccc2N2CCCCC2)n[nH]1 | 20.2% |
| CN(C)CC1CN(C(=O)Cc2ccccc2)Cc2nccn2C1 (stereo unspecified) | 31.6% |
| Cc1ccnc(CC(C)N(C)Cc2ccc3c(c2)OCCO3)c1 (stereo unspecified) | 8.11% |
| Cn1cnnc1CCC(=O)N1CCCC(OCc2cccnc2)C1 (stereo unspecified) | 51% |
| CC(NC(=O)CCCOc1ccc(F)cc1)c1nnc2n1CCC2 (stereo unspecified) | -12.2% |
| CC(c1nc(-c2ccccc2)no1)N1CCc2c(ncn2C2CC2)C1 (stereo unspecified) | 78.3% |
| CC(=O)N1CCCC2(CN(Cc3ccncc3)CCO2)C1 (stereo unspecified) | -7.59% |
| CCc1ccc(C(=O)N2CCCC2c2c(C)nn(C)c2OC)o1 (stereo unspecified) | -11.2% |
| CC(C)C(=O)NC1CCN(Cc2cccc3c2OCCO3)CC1 | 6.81% |
| CCCN1C[C@H](NC(=O)c2cc(C)no2)[C@@H](c2ccc(OC)cc2)C1 | 35.2% |
| CCCNC(=O)c1cnc(N(C)C)nc1COC | -10.3% |
| Cc1noc(C)c1C(=O)N(C)C(C)c1cccnc1 (stereo unspecified) | 79% |
| CC(CCNC(=O)N1CCC1)N(C)C(=O)OC(C)(C)C (stereo unspecified) | 8.18% |
| Clc1cnccc1NCc1cccc(COC2CCOCC2)c1 | 79.7% |
| Cc1cc(C)n(C2=NC(NCCC(C)C)c3c(sc4c3CCCC4)N2)n1 (stereo unspecified) | 90.5% |
| CC(=O)NCCCn1ncc2c(C)cccc21 | 35.8% |
| CN(Cc1cnc2ccccc2c1)C(=O)C(c1ccccc1F)N(C)C (stereo unspecified) | 4.64% |
| Cc1nccn1-c1ccc(CN2CC3C[C@@H](O)CN3C[C@@H]2C)cc1 (stereo partly specified) | -44.8% |
| CCCNC(=O)C1CCCN(Cc2ccc(-n3cncn3)c(C)c2)C1 (stereo unspecified) | -14.5% |
| O=C1OCCC1N1CCN(c2ccccn2)CC1 (stereo unspecified) | 59.3% |
| CC(=O)NC1Cc2ccc(S(=O)(=O)NCCNc3ccccn3)cc2C1 (stereo unspecified) | -18.8% |

| SMILES | INHIBITION |
| --- | --- |
| Cc1nc(CNC(=O)NC2CCN(c3ncccc3Cl)C2)no1 (stereo unspecified) | 25.4% |
| C[C@@H]1CN(Cc2cc(C(F)(F)F)ccc2F)CC[C@@]1(O)C1CC1 | -45% |
| Cc1cc(CN(C)C(=O)C(c2ccccc2)N2CCSCC2)no1 (stereo unspecified) | 17.5% |
| O=C(c1ccoc1)N1C[C@@H]2[C@@H](C1)OCC(=O)N2Cc1cccnc1 | 16.8% |
| O=C(NC1CCNCC1)C1(N2CCCCC2)Cc2ccccc2C1 | 26.9% |
| O=C1N[C@H]2OCCC[C@H]2[C@H](c2ccc(C(=O)O)cc2)N1 | -1.25% |
| Cc1ccc(-c2n[nH]cc2CNCCn2cccn2)o1 | 77.6% |
| CN1CCN(C)C2(CCN(C(=O)CC(F)(F)F)CC2)C1=O | 27.5% |
| CN(C)CCN1C[C@@H]2CN(C(=O)c3ccsc3)C[C@@H]2C1=O | 3.47% |
| Cc1noc(C)c1CN1CCC2(CC1)NC(=O)CC2c1cnn(C)c1 (stereo unspecified) | 12.5% |
| Cc1cncc(C2CCN(C(=O)c3ccc(-n4cccn4)nc3)CC2)n1 | -35.5% |
| Cn1cccc1CNC(=O)CCCc1nnc2ccccn12 | -23.7% |
| COCC1Cn2nnc(-c3cnn(C)c3)c2CN1Cc1ccco1 (stereo unspecified) | 11.8% |
| O=C(NC1CC1)N1CCc2ccc(=O)n(Cc3cccnc3)c2CC1 | 45.2% |
| O=C(Nc1cc(F)ccc1OCC1CCCO1)NC1CC1 (stereo unspecified) | -12.1% |
| CN1CCC2(C=C(C(=O)N(C)C)c3ccccc32)CC1 | 63.8% |
| Cc1nc(C2CCCN2CCCS(=O)(=O)c2ccccc2)no1 (stereo unspecified) | 3.603% |
| COC(=O)C(C)N1CCCc2cc(OC)ccc2C1 (stereo unspecified) | 59.2% |
| COc1c(CNC2CCSc3ccc(F)cc32)c(C)nn1C (stereo unspecified) | 75.2% |
| Fc1ccccc1OCCc1cc(C2CNCCO2)n[nH]1 (stereo unspecified) | 32.8% |
| Cc1ccc(C)c(Sc2nccn(C)c2=O)c1 | -13.1% |
| c1ccc(NCc2cnc3n2CCN(CC2CCOC2)CC3)nc1 (stereo unspecified) | 27.6% |

| SMILES | INHIBITION |
| --- | --- |
| CCC(=O)N1CCC(Cc2cc(Nc3ncccn3)ncn2)CC1 | 49.6% |
| Cc1ccc(-c2cc(CNC(=O)N3CCSCC3)on2)cc1 | -5.25% |
| CC(C)(C)CC(=O)N1CCC(c2nn(CCN)c3nccnc23)C1 (stereo unspecified) | -3.31% |
| COc1ccc(CNc2n[nH]c(C)n2)cc1 | 4.03% |
| COCC1CN(C(=O)Cc2ccccn2)Cc2ncnn2C1 (stereo unspecified) | 64.9% |
| Cc1ccc(CN2CCOCC3(CCN(Cc4cccs4)C3)C2)o1 (stereo unspecified) | -34% |
| Cn1cc(CN2CCC3(CCCN(Cc4ccccn4)C3)CC2)cn1 | -3.19% |
| Cc1ncsc1CN1C[C@H](C(=O)NC2CCCC2)[C@@H]2CCO[C@@H]2C1 | 52% |
| Cc1noc(C)c1CN1CC[C@H]2[C@@H]1CCC(=O)N2CC1CCOCC1 | 6.67% |
| Cc1ccc2c(n1)N(CCn1cccn1)CCN(CC1CC1)C2 | -6.3% |
| Cc1ccccc1-n1cc(C2=CCN(CCN3CCOCC3)CC2)cn1 | 19.4% |
| CN1CCCN(C(=O)c2ccnn2-c2ccc3ccccn23)CC1 | 53.9% |
| COc1c(CNCc2cccc(Cn3cncn3)c2)c(C)nn1C | -21.8% |
| Cn1ccc(CN2CCC3(CC2)CC(Nc2ccccn2)CO3)n1 (stereo unspecified) | 37.9% |
| NC1(C(=O)NCCC2CN(Cc3ccco3)CCO2)CCCC1 (stereo unspecified) | 20% |
| O=C(c1cccnc1)N1Cc2ccccc2OCC1Cn1ccnc1 (stereo unspecified) | 24.8% |
| CCCc1nc(CNc2ccc(F)c(F)c2)no1 | -9.51% |
| CCn1c(C)cc(C(=O)N2CCC(NC(=O)c3ccc(C)o3)CC2)c1C | 74% |
